Yeast superoxide: reduction of superoxide in aged yeast, primary screen, HTS; superoxide response (% of plate mean), % at 10 µM; actives 0.18% (n = 330,000); S. cerevisiae aged cells, superoxide DHE fluorescence; stronger effect = lower value;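 active = superoxide response under a set limit, about three screen SD below normal, cut at about 65% in these data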;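 also: yeast aged for seven days with compound at 30 °C before DHE staining; 100% = average MFI of all compound-treated wells on the plate with controls excluded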
H9c2 protect: cardioprotection against H2O2-induced cell death, primary screen, uHTS, H9c2 cells, ATPLite luminescence | AID 588492, 2011 | protection from H2O2 cell death, % at 20 µM | actives 0.63% (n = 360,000) | H9c2 cardiomyocytes, H2O2 injury protection, 2 h;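 active = compounds giving at least 50% protection of heart cells from peroxide-induced death in the single-dose screen, raw or plate-pattern-corrected value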;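 also: 0% = DMSO wells with peroxide and 100% = DMSO wells without peroxide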
aDG glyco act: activators of alpha-DG glycosylation, primary screen, uHTS, Pro5-aDG cells, AlphaScreen | alpha-DG glycosylation AlphaScreen (IIH6); 0% Pro5, 100% B10-LARGE cell signal | activation, % at 10 µM | actives 0.22% (n = 360,000);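 active = activation of at least 8% versus controls, or a plate z-score of at least 8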;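 also: Pro5 are CHO cells carrying HIG-tagged alpha-DG that lacks glycosylation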
SUMO Mot1 rescue: yeast Mot1-301 growth rescue at high temperature, primary screen, SUMOylation pathway inhibitor project, S. cerevisiae, ATP luminescence, 38.5C; S. cerevisiae Mot1-301 growth rescue; percent above DMSO median, 100 means doubled; growth rescue, % at 18.8 µM; actives 1% (n = 320,000); AID 2716, 2010;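 active = every valid replicate shows activation above 250% relative to neutral control wells; inactive = the rest, any valid replicate at or below 250%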;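 also: OY570 slx delta 5 strain wells were the positive control but not used for scaling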
FAS-TE inh: FAS thioesterase domain inhibitors, primary screen, biochemical, fluorescence intensity, uHTS. inhibition, % at 15 µM. recombinant FAS-TE, OMFH fluorogenic substrate, fluorescence endpoint. actives 0.67% (n = 360,000). Fatty acid synthase (Homo sapiens), P49327;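 active = compounds whose normalised, plate-corrected inhibition of enzyme fluorescence in the single-dose primary screen is 50% or more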;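 also: 0% = DMSO with enzyme and 100% = substrate without enzyme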
Target sequence (P49327 whole entry, looked up, the tested form may be a part): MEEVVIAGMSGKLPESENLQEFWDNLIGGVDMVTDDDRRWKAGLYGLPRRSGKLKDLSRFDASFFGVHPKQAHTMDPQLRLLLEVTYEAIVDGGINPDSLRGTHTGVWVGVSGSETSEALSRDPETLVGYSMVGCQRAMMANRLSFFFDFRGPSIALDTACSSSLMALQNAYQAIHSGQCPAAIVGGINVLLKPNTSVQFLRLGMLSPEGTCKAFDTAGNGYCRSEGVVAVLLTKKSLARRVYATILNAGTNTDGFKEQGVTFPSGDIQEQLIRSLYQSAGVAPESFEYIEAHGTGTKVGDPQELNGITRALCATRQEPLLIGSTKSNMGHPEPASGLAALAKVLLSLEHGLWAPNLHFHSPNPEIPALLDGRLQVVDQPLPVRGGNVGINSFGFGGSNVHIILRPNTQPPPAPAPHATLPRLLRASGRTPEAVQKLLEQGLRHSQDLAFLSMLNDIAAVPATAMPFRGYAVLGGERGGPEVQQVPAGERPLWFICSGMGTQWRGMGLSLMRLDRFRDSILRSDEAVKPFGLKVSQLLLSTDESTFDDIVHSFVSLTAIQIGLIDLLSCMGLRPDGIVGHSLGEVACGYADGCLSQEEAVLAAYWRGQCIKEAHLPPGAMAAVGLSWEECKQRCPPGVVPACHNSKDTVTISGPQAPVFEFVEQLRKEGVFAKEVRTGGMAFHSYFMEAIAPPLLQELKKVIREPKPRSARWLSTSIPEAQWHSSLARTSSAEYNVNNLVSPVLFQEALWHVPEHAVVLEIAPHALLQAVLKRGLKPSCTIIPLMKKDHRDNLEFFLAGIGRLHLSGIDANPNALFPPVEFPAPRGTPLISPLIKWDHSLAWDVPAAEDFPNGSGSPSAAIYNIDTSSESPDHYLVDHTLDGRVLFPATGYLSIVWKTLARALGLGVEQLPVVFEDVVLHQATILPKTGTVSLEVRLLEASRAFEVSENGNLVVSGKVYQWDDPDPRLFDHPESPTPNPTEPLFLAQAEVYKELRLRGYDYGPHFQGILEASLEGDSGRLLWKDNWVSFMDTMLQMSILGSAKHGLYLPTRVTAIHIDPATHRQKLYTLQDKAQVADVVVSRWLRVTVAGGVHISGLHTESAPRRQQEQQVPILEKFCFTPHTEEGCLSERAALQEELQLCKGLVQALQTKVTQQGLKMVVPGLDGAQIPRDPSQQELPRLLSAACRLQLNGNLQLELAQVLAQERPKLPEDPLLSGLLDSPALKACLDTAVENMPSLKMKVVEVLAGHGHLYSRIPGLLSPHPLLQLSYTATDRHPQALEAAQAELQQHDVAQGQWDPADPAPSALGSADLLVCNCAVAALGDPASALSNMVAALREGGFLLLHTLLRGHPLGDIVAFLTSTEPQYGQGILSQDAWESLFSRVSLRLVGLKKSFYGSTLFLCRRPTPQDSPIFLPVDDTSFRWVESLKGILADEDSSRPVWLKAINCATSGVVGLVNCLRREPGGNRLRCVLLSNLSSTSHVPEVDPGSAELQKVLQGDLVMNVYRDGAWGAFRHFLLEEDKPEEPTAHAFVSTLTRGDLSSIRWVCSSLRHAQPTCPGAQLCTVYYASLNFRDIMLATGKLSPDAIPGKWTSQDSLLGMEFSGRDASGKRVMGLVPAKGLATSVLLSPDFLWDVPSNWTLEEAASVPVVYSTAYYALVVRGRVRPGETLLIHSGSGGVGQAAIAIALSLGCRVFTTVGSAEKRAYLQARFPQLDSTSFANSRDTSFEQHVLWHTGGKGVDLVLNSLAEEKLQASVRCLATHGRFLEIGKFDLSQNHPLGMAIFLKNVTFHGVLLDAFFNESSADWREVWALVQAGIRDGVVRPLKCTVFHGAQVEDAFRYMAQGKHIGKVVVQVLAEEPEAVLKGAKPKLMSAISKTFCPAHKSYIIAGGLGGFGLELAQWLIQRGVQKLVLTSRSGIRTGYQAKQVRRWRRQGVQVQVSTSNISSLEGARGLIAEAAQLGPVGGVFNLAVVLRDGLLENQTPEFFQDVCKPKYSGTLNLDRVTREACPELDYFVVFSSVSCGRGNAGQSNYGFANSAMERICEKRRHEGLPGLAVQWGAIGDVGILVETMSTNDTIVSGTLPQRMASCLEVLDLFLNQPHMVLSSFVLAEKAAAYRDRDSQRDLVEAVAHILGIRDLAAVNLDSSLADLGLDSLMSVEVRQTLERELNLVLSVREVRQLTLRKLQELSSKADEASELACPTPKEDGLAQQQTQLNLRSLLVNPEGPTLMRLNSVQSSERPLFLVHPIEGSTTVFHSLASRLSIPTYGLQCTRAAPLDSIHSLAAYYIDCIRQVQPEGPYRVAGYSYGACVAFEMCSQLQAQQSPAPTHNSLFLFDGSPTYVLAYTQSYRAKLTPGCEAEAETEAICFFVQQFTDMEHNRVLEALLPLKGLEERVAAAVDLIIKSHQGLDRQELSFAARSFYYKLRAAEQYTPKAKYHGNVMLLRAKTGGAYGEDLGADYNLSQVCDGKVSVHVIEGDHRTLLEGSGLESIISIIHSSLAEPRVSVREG
MPTP block: mitochondrial permeability transition pore inhibitors, primary screen, biochemical, isolated mouse mitochondria, absorbance; Ca2+ swelling absorbance, 30 min; inhibition, % at 10 µM; actives 1.4% (n = 360,000); AID 602449, 2012;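 active = inhibition of 50% or more, scaled per plate between neutral and stimulator controls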;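 also: 0% = DMSO wells given calcium and 100% = 1 mM EGTA wells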
Rh123 counter: fluorescence retest of MPTP screen hits in isolated mitochondria, single concentration | inhibition, % at 10 µM | actives 78% (n = 5,000) | AID 624504, 2012 | shares compounds with MPTP block | membrane potential, Rhodamine 123 fluorescence; in the data active = inhibition above about 22%;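 also: 0% = DMSO vehicle and 100% = positive control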
MPTP swell DR: mitochondrial permeability transition pore inhibitors, dose response, biochemical, absorbance, uHTS hits | shares compounds with MPTP block | isolated mitochondria swelling | IC50, µM | actives 58% (n = 780) | AID 651561, 2012; in the data active = IC50 below about 20 µM
MPTP cs DR: fluorescent counter-screen in isolated mitochondria, dose response, counter-screen for MPTP inhibitor project, biochemical, fluorescence, uHTS hits | actives 49% (n = 780) | IC50, µM | AID 651564, 2012 | isolated mitochondria counterscreen, fluorescence read-out | shares compounds with MPTP block; in the data active = IC50 below about 80 µM
An asterisk follows results filed as active; i = inactive; nt = no result given. The list is not random: actives were taken first. Their share in the collection is about 3.8%.

SMILES | Yeast superoxide | H9c2 protect | aDG glyco act | SUMO Mot1 rescue | FAS-TE inh | MPTP block | Rh123 counter | others
COc1ccc(CCNC(=O)C2CC(c3ccc([N+](=O)[O-])cc3)=NO2)cc1 (stereo not given) | 93 | 2 | 0 | 0 | 6 | 0 | nt
CCCc1c(Cc2cccc(F)c2)ncn1Cc1cccc(-c2ccccc2)c1 | nt | nt | 0 | nt | nt | 0 | nt
Cc1cc(C)nc(/N=C(\N)Nc2ccc(C(C)C)cc2)n1 | 94 | -15 | 1 | -2 | -12 | 53* | 56*
CC(NC(=O)Nc1ccc([N+](=O)[O-])cc1)C(c1ccccc1)N1CCOCC1 (stereo not given) | 99 | -6 | 0 | -2 | 8 | -1 | nt
CC(=O)c1c(C)[nH]c(C(=O)COc2ccc3ccc(=O)oc3c2)c1C | 104 | 28 | 0 | -8 | 6 | 0 | nt
Cc1cccc(NC(=O)C(C)OC(=O)c2ccccc2NS(=O)(=O)c2cc(C)c(C)c([N+](=O)[O-])c2)c1 (stereo not given) | 90 | -16 | 0 | 5 | 28 | 93* | 65*
FC(F)(F)c1ccc(NC(=S)NCc2ccccc2)cc1 | 86 | -31 | 0 | 12 | 23 | 97* | 95*
O=S(=O)(c1ccc(NC(=S)NC23CC4CC(CC(C4)C2)C3)cc1)N1CCCCC1 | nt | -21 | 2 | nt | 28 | 90* | 61*
Cc1ccc2nc(SC(C)C(=O)Nc3cccc([N+](=O)[O-])c3)[nH]c2c1 (stereo not given) | 110 | -10 | 1 | 412 | 25 | 59* | 85*
CC(C)(C)OC(=O)N1CCC(NC(=O)c2ncn(Cc3ccccc3)c2C(=O)NC2CCN(C(=O)OC(C)(C)C)CC2)CC1 | 95 | -12 | 0 | 18 | 42 | 0 | nt
Cc1ccc(C(=O)N(CC(=O)Nc2ccc(Cl)c(Cl)c2)Cc2ccco2)cc1 | 111 | -6 | 1 | -11 | 33 | 53* | 71*
COc1ccc(OC)c(NC(=O)CSc2ncnc3c2cnn3-c2ccccc2Cl)c1 | 89 | -29 | 2 | 12 | 36 | 84* | 82*
CCOC(=O)C1(C)CCCN1C(=O)c1ccc2ccccc2c1 (stereo not given) | nt | -4 | 1 | nt | -3 | 0 | nt
Cc1onc(-c2ccccc2)c1CNC(=O)Nc1ccc(C(F)(F)F)cc1 | 101 | -15 | 0 | -7 | 28 | 78* | 83*
CCC(C)N(C(=O)COC(=O)c1cc([N+](=O)[O-])ccc1N1CCOCC1)C1CCS(=O)(=O)C1 (stereo not given) | 102 | 2 | 0 | -9 | 11 | 0 | nt
COc1ccc(/C=C2\CC/C(=C\c3ccc(OC)c(OC)c3)C2=O)cc1OC | 108 | -8 | 0 | 0 | 5 | -21 | nt
Cc1cc(C)cc(NC(=O)Nc2ccccc2N2CCCCC2)c1 | 94 | -6 | 0 | 20 | 9 | 63* | 61*
COc1cc(CNCCO)cc(Cl)c1OCc1ccccc1Cl | 98 | 19 | 7 | 4 | -2 | 80* | -12 | MPTP swell DR=5.5*;MPTP cs DR=>80
CCCc1ccc(Oc2cn[nH]c2-c2ccc(O)cc2O)cc1 | 119 | -20 | 3 | 195 | -150 | 64* | 39*
Cc1onc(-c2ccccc2)c1C(=O)NNC(=S)NC(=O)c1ccc(Cl)cc1Cl | 159 | 5 | 0 | -3 | 0 | 104* | 33*
Cc1cccc(C)c1NC(=O)CSc1nc(-c2ccco2)cc(C(F)(F)F)n1 | 116 | -2 | 0 | 2 | 3 | 1 | nt
COc1cccc(NC(=O)Nc2nc(SC(C)(C)C)ns2)c1 | 105 | -13 | 0 | -5 | 14 | 93* | 77*
Cc1cc(C)c(S(=O)(=O)c2ccc(Cl)cc2)c(Cl)n1 | 106 | 2 | 0 | 8 | 10 | -1 | nt
COc1cccc(NC(=O)Cn2cc(C=O)c3ccccc32)c1 | 115 | -12 | 0 | -24 | 2 | 1 | nt
Cc1ccccc1OCC(=O)OCC(=O)NC12CC3CC(CC(C3)C1)C2 | nt | -2 | 0 | nt | -5 | 0 | nt
SMILES | Yeast superoxide | H9c2 protect | aDG glyco act | SUMO Mot1 rescue | FAS-TE inh | MPTP block | Rh123 counter | others
O=S(=O)([N-]c1nc2ccccc2nc1-[n+]1ccccc1)c1ccccc1 | 95 | 4 | 0 | -4 | -13 | 4 | nt
CCOC(=O)[C@@H](NC(=O)/C=C/[C@H]1O[C@@H](n2ccc(=O)[nH]c2=O)[C@H](O)[C@@H]1O)C(C)C | nt | 4 | 0 | nt | -8 | -1 | nt
O=C(NCc1csc2ccccc12)Nc1cc(Cl)cc(Cl)c1 | 94 | -16 | 0 | -17 | 4 | 86* | 76*
O=C(c1ccc2c(=O)n(Cc3ccc(Cl)cc3)c(=S)[nH]c2c1)N1CCCC1 | 103 | -8 | 0 | -11 | -6 | -2 | nt
COc1ccc(CC(=O)OCN2C(=O)c3ccccc3C2=O)cc1OC | 98 | -1 | 0 | i | -1 | 0 | nt
CC(=O)c1ccccc1C(=O)N1CCC(n2nccc2NC(=O)C2CC2)CC1 | 93 | -2 | 0 | -10 | -4 | -1 | nt
CC(=O)c1cccc(NC(=O)Nc2cnn(Cc3ccc(Cl)cc3Cl)c2)c1 | 87 | -14 | 0 | 0 | 15 | 73* | 71*
C/C(N)=C(/C#N)C(=O)CSc1nnc(Nc2ccccc2C)s1 | 96 | 28 | 0 | 1 | -10 | -2 | nt
Cc1cc(Cl)ccc1NC(=S)NCCC(c1ccccc1)c1ccccc1 | 112 | -20 | 2 | -36 | 14 | 100* | 97*
COc1cccc(OCCn2cc(C(C)=O)c3ccccc32)c1 | 108 | -18 | 1 | -10 | 14 | 61* | 56*
O=C(COC(=O)C1(c2ccc(F)cc2)CCCC1)NCc1ccco1 | 107 | 0 | 0 | 18 | 10 | 90* | 3 | MPTP swell DR=i;MPTP cs DR=61*
COc1ccc(C(=O)CC(=O)C(=O)NCCc2cccc(C)c2)cc1 | 86 | 16 | 0 | 5 | 1 | -2 | nt

Compound activity from PubChem.
